Results from the supplement of paper PMC6555819.

Tests used:
Experiment in all cases: PBM binding z-score (relative to random genomic background probes); higher = stronger binding; sequences stand for … in GC…GCGATTGACAGCGTAGAATGAAGG
[1] = test system: FXR:RXRa (NR concentration 270 nM, RXRa partner concentration 90 nM)
Outline: (§1)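 Antibodies against each partner of ligand-free nuclear receptor dimers (one per run) detected binding on custom Agilent 4×180K protein-binding microarrays after 1 h incubation. The double-stranded probes had 34-nt variable regions carrying direct-repeat seeds, single-nucleotide variants, half-site ablations and random human genomic background sequences. Binding z-scores, from regression-normalized fluorescence, use the random background probes as reference.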

[2] = test system: LXRa:RXRa (NR concentration 270 nM, RXRa partner concentration 90 nM)
Outline: as §1

[3] = test system: LXRa homodimer (NR concentration 270 nM)
Outline: as §1

[4] = test system: LXRb:RXRa (NR concentration 270 nM, RXRa partner concentration 90 nM)
Outline: as §1

[5] = test system: LXRb homodimer (NR concentration 270 nM)
Outline: as §1

[6] = test system: PPARa:RXRa (NR concentration 270 nM, RXRa partner concentration 90 nM)
Outline: as §1

[7] = test system: PPARg:RXRa (NR concentration 180 nM, RXRa partner concentration 90 nM)
Outline: as §1

[8] = test system: PPARg:RXRa 270nM:90nM, anti-RXR (NR concentration 270 nM, RXRa partner concentration 90 nM)
Outline: as §1

[9] = test system: PPARg:RXRa 30nM:10nM, anti-RXR (NR concentration 30 nM, RXRa partner concentration 10 nM)
Outline: as §1

[10] = test system: PPARg:RXRa 90nM:30nM, anti-RXR (NR concentration 90 nM, RXRa partner concentration 30 nM)
Outline: as §1

[11] = test system: PPARg:RXRa DBDmut IVT, anti-RXR (DBD mutation: RXRa K156A/R161A, NR concentration 270 nM, RXRa partner concentration 90 nM)
Outline: as §1

[12] = test system: PPARg:RXRa IVT, anti-PPARg (NR concentration 270 nM, RXRa partner concentration 90 nM)
Outline: as §1

[13] = test system: PPARg DBDmut:RXRa IVT, anti-PPARg (DBD mutation: PPARg1 K132A/R137A, NR concentration 270 nM, RXRa partner concentration 90 nM)
Outline: as §1

[14] = test system: PPARg DBDmut IVT, anti-PPARg (DBD mutation: PPARg1 K132A/R137A, NR concentration 270 nM)
Outline: as §1

[15] = test system: PPARg homodimer (NR concentration 180 nM)
Outline: as §1

[16] = test system: PXR:RXRa (NR concentration 270 nM, RXRa partner concentration 90 nM)
Outline: as §1

[17] = test system: PXR homodimer (NR concentration 270 nM)
Outline: as §1

[18] = test system: RARa:RXR (NR concentration 270 nM, RXRa partner concentration 90 nM)
Outline: as §1

[19] = test system: RARa homodimer (NR concentration 270 nM)
Outline: as §1

[20] = test system: RARb:RXRa (NR concentration 270 nM, RXRa partner concentration 90 nM)
Outline: as §1

Sequence | PBM binding z-score [1] | PBM binding z-score [2] | PBM binding z-score [3] | PBM binding z-score [4] | PBM binding z-score [5] | PBM binding z-score [6] | PBM binding z-score [7] | PBM binding z-score [8] | PBM binding z-score [9] | PBM binding z-score [10] | PBM binding z-score [11] | PBM binding z-score [12] | PBM binding z-score [13] | PBM binding z-score [14] | PBM binding z-score [15] | PBM binding z-score [16] | PBM binding z-score [17] | PBM binding z-score [18] | PBM binding z-score [19] | PBM binding z-score [20]
CGAACTAGGTCATCCAGGAAAGTGAATACATTGA | 4.43 | 2.64 | 0.469 | 2.15 | 0.453 | 5.01 | 7.91 | 6.29 | 4.25 | 5.91 | 8.18 | 8.5 | 3.43 | 1.05 | 1.98 | 1.58 | 0.128 | 2.49 | 0.697 | 3.96
CAGCCTAGGTCAGGGCCTGTATAGGAGGAACGTT | 1.48 | 0.732 | -0.667 | 0.189 | -0.753 | 1.95 | 0.752 | 0.931 | -0.43 | 0.141 | 1.45 | 1.31 | -0.895 | -1.4 | 0.134 | 0.236 | -0.76 | 0.971 | -1.2 | 3.33
TTAGCAAGGTGAGCTGAGGTCGTTGATCCAACTC | 0.796 | 1.32 | -0.635 | 0.393 | -0.992 | 1.72 | -0.0318 | 0.607 | -0.48 | 0.182 | 0.492 | 1.3 | -0.527 | -1.48 | -0.0688 | 4.92 | 0.566 | 2.28 | -1.15 | 1.59
TTAACAAGGTGAGCTGAGGTCGTTGATCCAACTC | 1.71 | 1.21 | -0.57 | 0.45 | -0.886 | 1.72 | 0.604 | 0.987 | 0.415 | 0.24 | 1.96 | 2.33 | -0.0875 | 0.378 | -0.141 | 4.89 | 0.519 | 1.62 | -0.64 | 1.66
AGAATGAGGGTAAGATCAGGGAAACAGAATACAT | 0.539 | 0.166 | 0.147 | 0.566 | 0.276 | 0.918 | 0.981 | 0.698 | 0.455 | 0.409 | 2.28 | 1.71 | 1.14 | 0.818 | 0.587 | 0.216 | 0.539 | 0.611 | 1.07 | 0.741
CGTCCAAGGTCGATGCTAGGTCAGTGAAAGCATT | 1.61 | 1.91 | -0.14 | 1.33 | -0.866 | 1.81 | -0.125 | 0.529 | -0.65 | -0.0604 | 0.324 | 0.816 | -0.113 | -0.767 | 1.54 | 2.04 | 0.704 | 2.49 | -0.458 | 2.92
ACAGACAGGTGAGTGAAGGTAAATCAGCTGGACG | 0.263 | -0.325 | -0.654 | -0.138 | -0.427 | -0.1 | 0.739 | -0.481 | -0.0948 | -0.384 | 0.437 | 0.547 | -0.117 | 0.0853 | 0.0194 | -0.359 | -0.168 | 0.0806 | -0.397 | 0.388
CCTGTTAGGTCATGGTCAGCTAATCTACAGTATG | 4.26 | 2.77 | 0.732 | 2.3 | 0.739 | 3.71 | 1.92 | 2.38 | 0.613 | 1.33 | 3.41 | 2.86 | 0.756 | 1.29 | 2.12 | 1.77 | 0.504 | 2.9 | 0.828 | 4.16
ATATGTAGGTTAAGGGTCATTCCGGTTGGTTCGC | 5.44 | 4.91 | 3.25 | 4.19 | 1.33 | 6.67 | 11.4 | 9.69 | 10.2 | 11.1 | 7.18 | 7.95 | 2.74 | 3.31 | 3.95 | 5.32 | 1.33 | 5.86 | 1.66 | 3.58
GATACAGGGTCAGCTGGAGGCCAGAGTATGGAAA | 5.07 | 2.76 | -0.49 | 2.38 | -0.887 | 4.47 | 3.91 | 3.62 | 1.24 | 2.49 | 1.09 | 2.28 | -0.601 | -0.834 | 2.9 | 3.53 | -0.0691 | 5.12 | 0.139 | 4.3
CCTACTGGCCCAAAAAGGTCATTGATGCCGATAA | 3.63 | 4.47 | 3.88 | 4.4 | 1.04 | 4.74 | 1.35 | 2.89 | 0.585 | 1.93 | 0.453 | 1.52 | -0.0321 | -0.749 | 3.4 | 4.99 | 2.07 | 5.65 | 2.16 | 3.99
ACTAGCAGGCCAAGTTTGGGTCACACAAACAAAG | 0.341 | 0.408 | -0.252 | 1.17 | -0.354 | 1.85 | 0.563 | 0.793 | -0.154 | 0.0156 | 0.756 | 1.65 | 0.166 | -0.339 | 0.789 | 1.07 | -0.0733 | 1.95 | -0.318 | 1.91
ACTAGCAGGCCAAGGGTCACTCACGATTAGTCCG | 2.5 | 2.67 | 0.186 | 2.74 | -0.177 | 4.69 | 7.31 | 6.69 | 5.72 | 6.89 | 1.04 | 3.8 | 0.074 | -0.149 | 1.92 | 3.09 | -0.277 | 3.55 | 0.389 | 3.45
CCTTACGGGTCACTGATAGGTTATAGCATTTGGA | 5.04 | 4.27 | 0.473 | 3.53 | 0.0559 | 5 | 4.57 | 4.4 | 1.47 | 3.36 | 3.46 | 3.73 | 1.18 | 0.0564 | 2.47 | 3.6 | 0.321 | 4.43 | 1.27 | 4.02
CAAACTAGGTCAAACGTCAAAGTCGAGCCAACCA | 5.56 | 4.17 | 1.04 | 3.16 | 1.12 | 6.14 | 10.8 | 9.01 | 8.48 | 9.75 | 8.33 | 8.65 | 4.47 | 4.15 | 2.05 | 2.38 | 0.241 | 3.65 | 0.354 | 4.21
GCGACTGGGGCAAAGCAGGTTACCCTAAGGTTGG | 0.366 | 0.0738 | -0.555 | 0.116 | -0.841 | 1.56 | 1.08 | 1.52 | -0.381 | 0.659 | 4.69 | 3.9 | -0.575 | -1.15 | 0.0575 | 0.0911 | -0.579 | 0.634 | -1.43 | 0.752
ATCTCTAGGTAAAGTTAGTTCAGTGAATGCAAAT | 0.83 | 3.72 | 0.641 | 0.747 | 0.893 | 0.661 | 0.555 | 1.07 | 0.112 | 1.03 | 2.54 | 2.3 | 1.03 | 0.811 | 1.08 | 1.65 | 1.25 | 1.12 | 0.947 | 0.74
GGAACGAGGGCATGTTGATAGCAGAGTTTGATGG | 0.438 | -0.0957 | 0.0371 | 0.12 | -0.293 | 0.843 | 0.848 | 0.668 | 0.0112 | -0.104 | 2.6 | 1.79 | 0.588 | -0.313 | 0.877 | 0.633 | 0.542 | 0.117 | 0.262 | 1.81
